In PubChem BioAssay (NCATS):
Results filed as inconclusive are left out. Where a call stands in place of a potency, no number is given. The source made the active and inactive calls. The call rests on the fitted dose curve; in most records, active means well fitted inhibition curve with a large enough effect; inconclusive means small, poorly fitted or top-dose-only effect, or effect the other way; inactive means flat fitted curve, though single readings scatter.

target: ATP-dependent 6-phosphofructokinase (Trypanosoma brucei brucei) (UniProt O15648); assay: qHTS Assay to Find Inhibitors of T. brucei phosphofructokinase: hit validation (AID 492961);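 further: luminescence reports ADP formed as PFK phosphorylates fructose-6-phosphate with ATP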; conditions: T. brucei PFK, ADP-Glo luminescence; series mostly up to 51.4 µM
Sequence (O15648 whole entry, looked up): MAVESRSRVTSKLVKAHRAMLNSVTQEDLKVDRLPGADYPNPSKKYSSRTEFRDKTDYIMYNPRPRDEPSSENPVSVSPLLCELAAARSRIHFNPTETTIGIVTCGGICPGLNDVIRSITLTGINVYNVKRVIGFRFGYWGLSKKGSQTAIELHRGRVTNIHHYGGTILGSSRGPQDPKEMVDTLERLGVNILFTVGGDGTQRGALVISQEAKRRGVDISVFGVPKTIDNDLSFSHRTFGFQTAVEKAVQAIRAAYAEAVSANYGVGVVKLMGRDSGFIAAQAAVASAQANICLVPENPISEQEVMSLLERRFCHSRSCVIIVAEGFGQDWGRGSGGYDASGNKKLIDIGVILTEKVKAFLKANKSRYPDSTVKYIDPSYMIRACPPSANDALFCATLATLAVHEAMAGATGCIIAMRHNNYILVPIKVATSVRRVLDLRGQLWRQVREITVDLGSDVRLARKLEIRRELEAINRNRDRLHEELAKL
In short: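 ADP-Glo luminescence read-out of ADP formed by 1.25 nM PFK from 0.1 mM ATP and 0.5 mM F6P (TEA pH 8.0, 45 min, RT). Compounds titrated; activity normalized to no-enzyme and full-enzyme controls.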

SMILES	Potency
CC(C)N=c1cc2n(-c3ccc(Cl)cc3)c3ccccc3nc-2cc1Nc1ccc(Cl)cc1	inactive
CN(C)CCCN1c2ccccc2C(C)(C)c2ccccc21	inactive
O=S(=O)(O)O	inactive
CCCCC(C)(O)C/C=C/[C@H]1[C@H](O)CC(=O)[C@@H]1CCCCCCC(=O)OC (stereo partly specified)	inactive
CO[C@H]1C[C@@H]2CC[C@@H](C)[C@@](O)(O2)C(=O)C(=O)N2CCCC[C@H]2C(=O)O[C@H]([C@H](C)C[C@@H]2CC[C@@H](OCCO)[C@H](OC)C2)CC(=O)[C@H](C)/C=C(\C)[C@@H](O)[C@@H](OC)C(=O)[C@H](C)C[C@H](C)/C=C/C=C/C=C/1C	inactive
O=C(Nc1ccc(Br)cc1)c1cc(Br)c(Br)s1	inactive
C[C@]12CCC(=O)C=C1CC[C@@H]1[C@@H]2[C@@H](O)C[C@@]2(C)[C@H]1CC[C@]2(O)C(=O)COP(=O)(O)O	inactive
C=CCSSSCC=C	inactive
Nc1c(N=Nc2ccc(-c3ccc(N=Nc4cc(S(=O)(=O)O)c5ccccc5c4N)cc3)cc2)cc(S(=O)(=O)O)c2ccccc12	inactive
CCCCCCCC(=O)O	inactive
C=C1C(=CC=C2CCC[C@@]3(C)[C@@H]2CC[C@H]3[C@H](C)CCCC(C)C)C[C@@H](O)C[C@@H]1O	inactive
O=C1CSC2(CCN(CCCN3c4ccccc4Sc4ccc(Cl)cc43)CC2)N1	inactive
Cc1ccccc1	inactive
CC[N+](C)(C)Cc1ccccc1Br	inactive
CCOC(C)=O	inactive
COC(=O)C1=C(C#N)NC(C)=C(C(=O)OC(C)C)C1c1cccc([N+](=O)[O-])c1 (stereo unspecified)	inactive
